# Compound activity: PubChem BioAssay, National Center for Advancing Translational Sciences (NCATS)
# Nrf2 inh = Nrf2 qHTS screen for inhibitors | A549 ARE-Fluc reporter, luciferase luminescence, 18-24 h | Potency, µM (doses to about 46 µM), inactives show top-dose activity change, negative = inhibition, hits mostly inhibitors | 360,000 tested, 2.1% active | AID 504444, 2011; note: potency is the fitted concentration of half-maximal effect; % is set by controls: 0 for no effect and ±100 for the full control effect; nearly all actives have a fitted effect of over 60% in size
#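 A549 ARE_Fluc cells (5000/well, 5% FBS OPTI-MEM) pre-incubated 2 h, then treated with compounds 18-24 h at 37C/5% CO2 in concentration-response. CellTiter-Fluor viability read first; BugLite luciferase luminescence after 15 min at room temperature gives Nrf2 activity.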
# Nrf2 ARE act = qHTS of Nrf2 Activators; AREc32 ARE-luciferase reporter (MCF7-derived line), luminescence, 24 h; Potency, µM (titrated, usually from 46.1 µM), without a hit: at the top dose activation, hits mostly activators; 410,000 tested, 0.31% active; AID 624171, 2012; note: potency is the fitted concentration of half-maximal effect; % of control where 0% means no effect; nearly all actives have a fitted effect of over 65% in size
#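 AREc32_Fluc, 1000 cells/well, OPTI-MEM + 5% FBS, o/n 37 deg C 5% CO2; 23 nL cpd by pin tool, 24 hr; Steady-Glo 30 min RT, luminescence.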
# A549 tox = Nrf2 qHTS screen for inhibitors: counterscreen for cytotoxicity; A549 ARE-Fluc cells, CellTiter-Fluor viability, 18-24 h; Potency, µM (series often up to 46 µM), inactives show at the top dose activity change, negative = cytotoxicity, actives largely listed as inhibitors; 390,000 tested, 0.16% active; AID 504648, 2011; note: potency is the fitted concentration of half-maximal effect; % is set by controls: 0 for no effect and ±100 for the full control effect
#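 A549 ARE_Fluc cells in 5% FBS OPTI-MEM were exposed to compounds in concentration-response for 18-24 h at 37 deg C. Viability was read by CellTiter-Fluor fluorescence (Ex 405/Em 525) after 30 min, before the luciferase read.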
# LDHA inh = qHTS assay for inhibitors of human lactate dehydrogenase. 480,000 tested, 0.15% active. purified LDHA, NADH/diaphorase-resazurin fluorescence; stronger effect = lower value. L-lactate dehydrogenase A chain (Homo sapiens), P00338. activity change, % (values are at about 110 or 230 µM); in the data active = activity change below about -30%; inconclusive = mostly about -25% to -30%;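 note: plate controls were DMSO wells for no effect and wells without enzyme for full effect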
#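 Enzyme activity of human lactate dehydrogenase 5 (2 nM; 0.06 mM NADH, 0.2 mM pyruvate, 5 min, RT) is measured via a resazurin/diaphorase fluorescence readout of residual NADH.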
# ALOX12 inh = Primary qHTS assay for inhibitors of human arachidonate 12S-lipoxygenase (ALOX12): Round 2 | Polyunsaturated fatty acid lipoxygenase ALOX12 (Homo sapiens), P18054 | purified 12hLO, xylenol orange hydroperoxide absorbance | Potency, µM (series often up to 108 µM), for inactives: top-dose activity change, negative = inhibition, usual class: inhibitors | 580,000 tested, 1.1% active; note: potency is the fitted concentration of half-maximal effect; % is set by controls: 0 for no effect and ±100 for the full control effect
#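 Purified human 12hLO (150 nM final) in 25 mM Hepes, 0.01% Triton X-100, pH 7.0 was preincubated 15 min at room temperature with compound. Then 40 uM arachidonic acid was added, 30 min. Hydroperoxide was read by Fe-XO absorbance ratio 573/405 nm.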
# mIDH1 inhibitor = qHTS for Inhibitors of mutant isocitrate dehydrogenase 1 (IDH1): qHTS; Isocitrate dehydrogenase [NADP] cytoplasmic (Homo sapiens), O75874; Potency, µM (doses to about 76.6 µM), for the others: at the highest dose activity change, negative = inhibition, actives largely listed as inhibitors; 390,000 tested, 0.093% active; AID 602179, 2012; IDH1-R132H enzyme, NADPH consumption, diaphorase/resazurin fluorescence; note: potency is the fitted concentration of half-maximal effect; % is set by controls: 0 for no effect and ±100 for the full control effect; nearly all actives have a fitted effect of over 65% in size
# Target sequence (O75874 whole entry R132H, stated change not applied): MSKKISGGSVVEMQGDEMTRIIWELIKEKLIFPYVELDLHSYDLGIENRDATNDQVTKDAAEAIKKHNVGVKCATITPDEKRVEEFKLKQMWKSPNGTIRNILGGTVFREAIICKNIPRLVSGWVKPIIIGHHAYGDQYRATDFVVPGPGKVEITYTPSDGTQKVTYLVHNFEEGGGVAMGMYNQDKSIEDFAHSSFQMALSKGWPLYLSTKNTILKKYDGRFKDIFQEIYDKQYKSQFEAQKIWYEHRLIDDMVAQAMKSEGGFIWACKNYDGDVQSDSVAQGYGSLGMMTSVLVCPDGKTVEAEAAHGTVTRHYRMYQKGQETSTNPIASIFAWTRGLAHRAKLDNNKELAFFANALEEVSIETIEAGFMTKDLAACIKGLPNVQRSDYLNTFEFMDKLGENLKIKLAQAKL
#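 IDH1-R132H (0.5 ug/mL) preincubated 30 min with compound, then NADPH (0.016 mM) and alpha-KG (2 mM) added; 80 min at RT, pH 7.5. Remaining NADPH coupled via diaphorase/resazurin to fluorescence (540/590 nm); concentration-response curves normalized to no-enzyme control.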
# * hit, by the source's call; ? = inconclusive; . = not tested or not shown. Most compounds without a hit are left out; they make up all but 2.7% or so of the library. Unless noted, calls come from the whole dose curve; as a rule, active = well fitted curve in the direction sought with a large enough effect; inconclusive = small, poorly fitted or top-dose-only effect, or another doubt; inactive = no such curve, though single readings can be large; an effect the other way counts as inactive or inconclusive.
SMILES,Nrf2 inh,Nrf2 ARE act,A549 tox,LDHA inh,ALOX12 inh,mIDH1 inhibitor
CC(Cc1ccccc1)=NNS(=O)(=O)c1ccc([N+](=O)[O-])cc1,-7%,0%,1%,-2,20µM*,-6%
Cc1cc2cc(NS(=O)(=O)c3cccc(F)c3)ccc2[nH]1,.,.,.,-1,?,.
CCc1cc(C(=O)NNC(=S)NC(=O)c2ccccc2)cs1,.,.,.,2,40µM*,.
Cc1ccc(S(=O)(=O)Nc2nc3ccccc3nc2NCc2ccco2)cc1C,21µM*,5%,-5%,-3,0%,0%
Cc1ccc(-c2cnc(CCC(=O)NC3=NCCS3)o2)cc1C,.,.,.,4,28%,.
CCCOc1cccc(-c2cc(C(=O)NNC(=S)NCC)c3ccccc3n2)c1,?,6%,-14%,-2,25µM*,6%
COc1cc2nc(C3CCC3)nc(N3CCN(c4ccccn4)CC3)c2cc1OC,26µM*,1%,?,3,.,?
CC1=CC2C(C(O)CC3(C)C2CC(C)C32OCOC23COCO3)C2(C)C/C(=C\O)C(=O)C=C12 (stereo not given),21µM*,-3%,?,2,?,0%
CC(CCc1ccccc1)N1CCN(Cc2ccccc2)CC1 (stereo not given),0%,0%,-2%,-31*,5.6µM*,3%
CC[Si](C)(CC)COC(=O)CCC[N+](C)(C)C,.,.,.,-20,28µM*,.
O=C(Nc1cc(S(=O)(=O)N2CCOCC2)ccc1N1CCCC1)c1ccc2c(c1)S(=O)(=O)c1ccccc1C2=O,-1%,0%,-13%,-8,14µM*,-10%
O=C(Nc1nc(-c2ccccn2)cs1)c1ccc(Cl)s1,2.6µM*,5%,?,-2,1%,-7%
COc1ccc(N2CCN(C(=O)CN(c3cccc(Br)c3)S(C)(=O)=O)CC2)cc1,10%,0%,0%,-3,-11%,8%
COc1ccc(C(=O)Nc2ccc(NC(=O)c3cccs3)cn2)cc1,-9%,0%,0%,-3,?,-5%
CC(=O)Nc1ccc(-c2csc(Nc3ccc(S(N)(=O)=O)cc3)n2)cc1,11%,-1%,-2%,-3,-8%,6%
COc1cc(/C=C/C(=O)c2ccc(NS(=O)(=O)c3ccc(C)cc3)cc2)ccc1OC(F)F,4%,?,-2%,0,1%,2%
COc1ccc(-c2[nH]c(-c3ccc4c(c3)OCO4)nc2-c2ccccc2)cc1,21µM*,-1%,?,5,-6%,8%
COc1ccc(N=Cc2ccccc2O)cc1,-4%,4%,1%,19,?,-7%
CCOc1cc(NC(=O)c2ccco2)c(OCC)cc1NC(=O)c1cc(OC)c(OC)c(OC)c1,18µM*,1%,-4%,-2,-11%,-9%
Cc1nn(-c2ccc(C(F)(F)F)cc2)c(C)c1[C@@H]1C=C[C@@H](NC(=O)NC(C)C)C1,.,.,.,.,11µM*,.
COc1ccc(NC(=O)c2cnn3c2NC(C(=O)O)=CC3/C=C/c2ccccc2)cc1Cl (stereo not given),.,.,.,-1,?,.
O=C(Cc1n[nH]c(=O)c2ccccc12)NCC(=O)N1CCN(c2ccccc2)CC1,.,.,.,-1,11µM*,.
Cc1ccc(-c2nn(-c3cccc(F)c3)cc2CN2CCN(c3ccccn3)CC2)o1,?,4%,-9%,-2,8.9µM*,0%
C/C(=N\NC(=O)c1ccc2c(c1)OCO2)c1ccco1,?,-1%,-3%,-10,1%,20%
